The sample as a whole holds a higher share of the strongest signals than the screen did.
What was measured:
Assay in all cases: glycan array binding signal (z-score within array); higher = stronger binding
Settings in all cases: glycan notation: IUPAC condensed, linker removed
[1] = target: Fuc(a1-2)Gal(b1-3)GalNAc(b1-4)[Neu5Ac(a2-3)]Gal(b1-4)Glc
Method in brief: (§1)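 The Consortium for Functional Glycomics database supplied 3228 glycan arrays, of which those lacking an available protein sequence were dropped. The binding signal, a within-array Z-score, was averaged across arrays of the same protein sequence and across linkers. Negative scores can be read as non-binding.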

Fuc(a1-2)Gal(b1-4)GlcNAc = target: Fuc(a1-2)Gal(b1-4)GlcNAc
Method in brief: as §1

[2] = target: Fuc(a1-2)Gal(b1-4)GlcNAc(b1-2)Man(a1-3)[Fuc(a1-2)Gal(b1-4)GlcNAc(b1-2)Man(a1-6)]Man(b1-4)GlcNAc(b1-4)[Fuc(a1-6)]GlcNAc
Method in brief: as §1

[3] = target: Fuc(a1-2)[Gal(a1-3)]Gal(b1-3)GlcNAc
Method in brief: as §1

[4] = target: Fuc(a1-2)[Gal(a1-3)]Gal(b1-3)GlcNAc(b1-6)GalNAc
Method in brief: as §1

[5] = target: Fuc(a1-2)[GalNAc(a1-3)]Gal(b1-4)GlcNAc(b1-2)Man
Method in brief: as §1

[6] = target: Fuc(a1-2)[GalNAc(a1-3)]Gal(b1-4)GlcNAc(b1-2)Man(a1-3)[Fuc(a1-2)[GalNAc(a1-3)]Gal(b1-4)GlcNAc(b1-2)Man(a1-6)]Man(b1-4)GlcNAc(b1-4)[Fuc(a1-6)]GlcNAc
Method in brief: as §1

[7] = target: Fuc(a1-3)[Gal(b1-4)]GlcNAc(b1-6)[Gal(b1-3)GlcNAc(b1-3)]Gal(b1-4)Glc
Method in brief: as §1

[8] = target: Gal(a1-3)Gal(b1-4)GlcNAc(b1-6)GalNAc
Method in brief: as §1

Gal(b1-3)Gal(b1-4)GlcNAc = target: Gal(b1-3)Gal(b1-4)GlcNAc
Method in brief: as §1

[9] = target: Gal(b1-3)GalNAc(b1-4)[Neu5Ac(a2-3)]Gal(b1-4)Glc
Method in brief: as §1

Gal(b1-4)Glc = target: Gal(b1-4)Glc
Method in brief: as §1

[10] = target: Gal(b1-4)GlcNAc(a1-6)Gal(b1-4)GlcNAc
Method in brief: as §1

[11] = target: Gal(b1-4)GlcNAc(b1-2)Man(a1-3)[Gal(b1-4)GlcNAc(b1-2)Man(a1-6)][Gal(b1-4)GlcNAc(b1-4)]Man(b1-4)GlcNAc(b1-4)[Fuc(a1-6)]GlcNAc
Method in brief: as §1

[12] = target: Gal(b1-4)GlcNAc(b1-2)Man(a1-6)[GlcNAc(b1-2)Man(a1-3)]Man(b1-4)GlcNAc(b1-4)GlcNAc
Method in brief: as §1

[13] = target: Gal(b1-4)GlcNAc(b1-3)Gal(b1-4)GlcNAc(b1-2)Man(a1-3)[Gal(b1-4)GlcNAc(b1-3)Gal(b1-4)GlcNAc(b1-2)Man(a1-6)]Man(b1-4)GlcNAc(b1-4)GlcNAc
Method in brief: as §1

[14] = target: Gal(b1-4)GlcNAc(b1-3)Gal(b1-4)GlcNAc(b1-2)[Gal(b1-4)GlcNAc(b1-3)Gal(b1-4)GlcNAc(b1-6)]Man(a1-6)[Gal(b1-4)GlcNAc(b1-3)Gal(b1-4)GlcNAc(b1-2)Man(a1-3)]Man(b1-4)GlcNAc(b1-4)[Fuc(a1-6)]GlcNAc
Method in brief: as §1

[15] = target: Gal(b1-4)GlcNAc(b1-3)Gal(b1-4)GlcNAc(b1-3)Gal(b1-4)GlcNAc(b1-3)Gal(b1-4)GlcNAc(b1-2)Man(a1-3)[Gal(b1-4)GlcNAc(b1-3)Gal(b1-4)GlcNAc(b1-3)Gal(b1-4)GlcNAc(b1-3)Gal(b1-4)GlcNAc(b1-2)Man(a1-6)]Man(b1-4)GlcNAc(b1-4)GlcNAc
Method in brief: as §1

[16] = target: Gal(b1-4)GlcNAc(b1-3)Gal(b1-4)GlcNAc(b1-3)Gal(b1-4)GlcNAc(b1-3)Gal(b1-4)GlcNAc(b1-2)Man(a1-3)[Gal(b1-4)GlcNAc(b1-3)Gal(b1-4)GlcNAc(b1-3)Gal(b1-4)GlcNAc(b1-3)Gal(b1-4)GlcNAc(b1-2)Man(a1-6)]Man(b1-4)GlcNAc(b1-4)[Fuc(a1-6)]GlcNAc
Method in brief: as §1

[17] = target: Gal(b1-4)GlcNAc(b1-3)Gal(b1-4)GlcNAc(b1-3)Gal(b1-4)GlcNAc(b1-3)Gal(b1-4)GlcNAc(b1-3)Gal(b1-4)GlcNAc(b1-2)Man(a1-3)[Gal(b1-4)GlcNAc(b1-3)Gal(b1-4)GlcNAc(b1-3)Gal(b1-4)GlcNAc(b1-3)Gal(b1-4)GlcNAc(b1-3)Gal(b1-4)GlcNAc(b1-2)Man(a1-6)]Man(b1-4)GlcNAc(b1-4)[Fuc(a1-6)]GlcNAc
Method in brief: as §1

Gal3S(b1-4)Glc = target: Gal3S(b1-4)Glc
Method in brief: as §1

[18] = target: Glc(a1-4)Glc(a1-4)Glc(a1-4)Glc
Method in brief: as §1

[19] = target: GlcNAc(b1-2)[GlcNAc(b1-6)]Man(a1-6)[GlcNAc(b1-2)Man(a1-3)]Man(b1-4)GlcNAc(b1-4)[Fuc(a1-6)]GlcNAc
Method in brief: as §1

[20] = target: GlcNAc(b1-3)Gal(b1-4)GlcNAc(b1-2)[GlcNAc(b1-3)Gal(b1-4)GlcNAc(b1-6)]Man(a1-6)[GlcNAc(b1-3)Gal(b1-4)GlcNAc(b1-2)Man(a1-3)]Man(b1-4)GlcNAc(b1-4)GlcNAc
Method in brief: as §1

[21] = target: GlcNAc(b1-3)Gal(b1-4)GlcNAc(b1-3)Gal(b1-4)GlcNAc(b1-2)Man(a1-3)[GlcNAc(b1-3)Gal(b1-4)GlcNAc(b1-3)Gal(b1-4)GlcNAc(b1-2)Man(a1-6)]Man(b1-4)GlcNAc(b1-4)GlcNAc
Method in brief: as §1

[22] = target: GlcNAc(b1-3)Gal(b1-4)GlcNAc(b1-3)Gal(b1-4)GlcNAc(b1-2)[GlcNAc(b1-3)Gal(b1-4)GlcNAc(b1-3)Gal(b1-4)GlcNAc(b1-6)]Man(a1-6)[GlcNAc(b1-3)Gal(b1-4)GlcNAc(b1-3)Gal(b1-4)GlcNAc(b1-2)Man(a1-3)]Man(b1-4)GlcNAc(b1-4)[Fuc(a1-6)]GlcNAc
Method in brief: as §1

[23] = target: GlcNAc(b1-3)Gal(b1-4)GlcNAc(b1-3)Gal(b1-4)GlcNAc(b1-3)Gal(b1-4)GlcNAc(b1-2)Man(a1-3)[GlcNAc(b1-3)Gal(b1-4)GlcNAc(b1-3)Gal(b1-4)GlcNAc(b1-3)Gal(b1-4)GlcNAc(b1-2)Man(a1-6)]Man(b1-4)GlcNAc(b1-4)[Fuc(a1-6)]GlcNAc
Method in brief: as §1

[24] = target: GlcNAc(b1-3)Gal(b1-4)GlcNAc(b1-3)Gal(b1-4)GlcNAc(b1-3)Gal(b1-4)GlcNAc(b1-2)[GlcNAc(b1-3)Gal(b1-4)GlcNAc(b1-3)Gal(b1-4)GlcNAc(b1-3)Gal(b1-4)GlcNAc(b1-6)]Man(a1-6)[GlcNAc(b1-3)Gal(b1-4)GlcNAc(b1-3)Gal(b1-4)GlcNAc(b1-3)Gal(b1-4)GlcNAc(b1-2)Man(a1-3)]Man(b1-4)GlcNAc(b1-4)[Fuc(a1-6)]GlcNAc
Method in brief: as §1

GlcNAc(b1-3)GalNAc = target: GlcNAc(b1-3)GalNAc
Method in brief: as §1

[25] = target: GlcNAc(b1-3)[GlcNAc(b1-4)][GlcNAc(b1-6)]GlcNAc
Method in brief: as §1

[26] = target: Man(a1-2)Man(a1-3)[Man(a1-2)Man(a1-6)]Man(a1-6)[Man(a1-2)Man(a1-2)Man(a1-3)]Man
Method in brief: as §1

[27] = target: Neu5Ac(a2-3)Gal(b1-3)[Fuc(a1-4)]GlcNAc
Method in brief: as §1

[28] = target: Neu5Ac(a2-3)Gal(b1-4)GlcNAc(b1-2)Man(a1-3)[Neu5Ac(a2-3)Gal(b1-4)GlcNAc(b1-2)Man(a1-6)]Man(b1-4)GlcNAc(b1-4)GlcNAc
Method in brief: as §1

[29] = target: Neu5Ac(a2-3)Gal(b1-4)GlcNAc(b1-2)[Neu5Ac(a2-3)Gal(b1-4)GlcNAc(b1-6)]Man(a1-6)[Neu5Ac(a2-3)Gal(b1-4)GlcNAc(b1-2)Man(a1-3)][GlcNAc(b1-4)]Man(b1-4)GlcNAc(b1-4)GlcNAc
Method in brief: as §1

[30] = target: Neu5Ac(a2-3)Gal(b1-4)[Fuc(a1-3)]GlcNAc(b1-3)Gal(b1-4)[Fuc(a1-3)]GlcNAc(b1-3)Gal(b1-4)[Fuc(a1-3)]GlcNAc
Method in brief: as §1

[31] = target: Neu5Ac(a2-3)Gal(b1-4)[Fuc(a1-3)]GlcNAc(b1-6)[Gal(b1-3)]GalNAc
Method in brief: as §1

[32] = target: Neu5Ac(a2-6)Gal(b1-4)GlcNAc(b1-2)[Neu5Ac(a2-6)Gal(b1-4)GlcNAc(b1-4)]Man(a1-3)[GlcNAc(b1-4)][Neu5Ac(a2-6)Gal(b1-4)GlcNAc(b1-4)Man(a1-6)]Man(b1-4)GlcNAc(b1-4)GlcNAc
Method in brief: as §1

[33] = target: Neu5Ac(a2-6)Gal(b1-4)GlcNAc(b1-3)Gal(b1-4)GlcNAc(b1-3)Gal(b1-4)GlcNAc(b1-2)Man(a1-3)[Neu5Ac(a2-6)Gal(b1-4)GlcNAc(b1-3)Gal(b1-4)GlcNAc(b1-3)Gal(b1-4)GlcNAc(b1-2)Man(a1-6)]GalNAc
Method in brief: as §1

[34] = target: Neu5Ac(a2-6)GalNAc(b1-4)GlcNAc6S
Method in brief: as §1

[35] = target: Neu5Gc(a2-3)Gal(b1-4)[Fuc(a1-3)]GlcNAc
Method in brief: as §1

B1: Pwp6 (Candida glabrata) (protein)
chain: MGSSHHHHHHSSGLVPRGSHMASANLPKLTNICQIPDNVKKTSGFKGEIRRIGLFPPGGDYTYLLKFPSTGSTASDTISLTTKPQLSTSGWFPSLFGHTYFIKADLLVYMVAYFVPTETGEYTFKLVNSDDAAVMYVGNPSAFPCGSIDTWPEPRKEDINVCDKISASTKLYMEKGLAYPVRLVWYNGGGDGQFNAQFIDPSGTTHTDWNGYVWQYDACTDCDYK
- glycan array binding signal (z-score) [1]: -0.318
- glycan array binding signal (z-score) (Fuc(a1-2)Gal(b1-4)GlcNAc): -0.848
- glycan array binding signal (z-score) [2]: 0.09
- glycan array binding signal (z-score) [3]: -0.701
- glycan array binding signal (z-score) [4]: -0.097
- glycan array binding signal (z-score) [5]: -0.201
- glycan array binding signal (z-score) [6]: 0.167
- glycan array binding signal (z-score) [7]: -0.265
- glycan array binding signal (z-score) [8]: 0.221
- glycan array binding signal (z-score) (Gal(b1-3)Gal(b1-4)GlcNAc): -0.617
- glycan array binding signal (z-score) [9]: -0.134
- glycan array binding signal (z-score) (Gal(b1-4)Glc): -0.681
- glycan array binding signal (z-score) [10]: -0.631
- glycan array binding signal (z-score) [11]: -0.334
- glycan array binding signal (z-score) [12]: 0.606
- glycan array binding signal (z-score) [13]: 2.96
- glycan array binding signal (z-score) [14]: 0.465
- glycan array binding signal (z-score) [15]: 5.06
- glycan array binding signal (z-score) [16]: 3.31
- glycan array binding signal (z-score) [17]: 1.2
- glycan array binding signal (z-score) (Gal3S(b1-4)Glc): -0.252
- glycan array binding signal (z-score) [18]: -0.556
- glycan array binding signal (z-score) [19]: 0.023
- glycan array binding signal (z-score) [20]: 2.94
- glycan array binding signal (z-score) [21]: 3.63
- glycan array binding signal (z-score) [22]: 3.3
- glycan array binding signal (z-score) [23]: 3.79
- glycan array binding signal (z-score) [24]: 3.71
- glycan array binding signal (z-score) (GlcNAc(b1-3)GalNAc): -0.863
- glycan array binding signal (z-score) [25]: -0.466
- glycan array binding signal (z-score) [26]: -0.603
- glycan array binding signal (z-score) [27]: -0.364
- glycan array binding signal (z-score) [28]: 4.2
- glycan array binding signal (z-score) [29]: 1.89
- glycan array binding signal (z-score) [30]: -0.179
- glycan array binding signal (z-score) [31]: -0.222
- glycan array binding signal (z-score) [32]: -0.266
- glycan array binding signal (z-score) [33]: 8.45
- glycan array binding signal (z-score) [34]: 0.14
- glycan array binding signal (z-score) [35]: -0.654

— the supplement of paper PMC8728848
